# Values joined by “and” are separate entries in the source; they are usually repeats but may differ in a detail not shown here. Identical values can stand only once. More than one record can exist for a structure, and the calls need not agree. Active and inactive are the calls of the source. How the source made its calls: active means hit-call score of the fitted dose curve at least 0.9, where 1 is the maximum; inactive means score below 0.9.
# Experiment: APR_HepG2_CellCycleArrest_24hr: Apredica 24-hour HepG2 Assay for Cell Cycle Arrest (AID 2282905);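 further: cell cycle arrest scored as ratio of 2N to 4N nuclear DNA content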
# Settings: imaging, actives raise or lower the signal
# Method: APR_HepG2_24hr is a cell-based, multiplexed-readout assay that uses HepG2, a human liver cell line, with measurements taken at 24 hours after chemical dosing in a 384-well plate.APR_HepG2_CellCycleArrest_24hr is one of 10 assay component(s) measured or calculated from the APR_HepG2_24hr assay. It is designed to make measurements of cell phenotype, a form of morphology reporter, as detected with fluorescence intensity signals by HCS Fluorescent Imaging technology.Data from the assay component APR_HepG2_CellCycleArrest_24hr was analyzed into 1 assay endpoint. This assay endpoint, APR_HepG2_CellCycleArrest_24hr, was analyzed with bidirectional fitting relative to DMSO as the negative control and baseline of activity. Using a type of morphology reporter, measures of all nuclear dna for gain or loss-of-signal activity can be used to understand the signaling at the pathway-level as they relate to the gene . Furthermore, this assay endpoint can be referred to as a primary readout, because this assay has produced multiple assay endpoints where this one serves a signaling function. To generalize the intended target to other relatable targets, this assay endpoint is annotated to the cell cycle intended target family, where the subfamily is arrest.
# Cells were treated with dimethyl sulfoxide (DMSO) as a solvent control at a final concentration of 0.5% v/v or with compounds in DMSO with a resulting final DMSO concentration of 0.5% v/v. Compound treatment was done at concentrations of 0.39, 0.78, 1.56, 3.12, 6.24, 12.5, 25, 50, 100, and 200 uM in duplicate on each plate. Cells were treated with compounds for 1, 24, or 72 hr. Carbonyl […] m-chloro-phenylhydrazone (CCCP) and taxol were used as positive controls for mitochondrial function and cytoskeletal stability, respectively; DMSO served as the negative control for this experiment. Cells were fixed by the direct addition of 50 uL formaldehyde in Hank's Balanced Salt Solution (HBSS) to a final concentration of 3.7%. After incubation in the fixation medium for 30 min at room temperature (293-298 K), cells were rinsed twice with HBSS and treated with cell permeabilization buffer (16 uL of 0.5% Triton X-100) for 10 min at room temperature (293-298 K) before labeling. For mitochondrial membrane potential and mitochondrial measurements, pre-fixed cells were incubated with 50 uL of MitoTracker Red CMXRos (Invitrogen) at a concentration of 250 nM for 30 min before fixation. In the remaining cases, post-fixed cells were labeled by incubation with a multiplexed mixture of primary antibodies in HBSS for 60 min at room temperature (293-298 K) to detect immunoreactivity of c-Jun (1:500), phospho-histone H3 (1:100), phospho-histone H2A.x (1:200), p53 (1:400), alpha-tubulin (1:200) and Hoechst 33342 (2 ug/mL). Cells were labeled for multiplexed imaging on two separate plates: a) Hoechst 33342, MitoTracker Red, phospho-histone H3, and alpha-tubulin, and b) Hoechst 33342, phospho-histone H2A.x, and c-Jun. A final rinse with HBSS (50 uL) was performed before analysis. The primary and secondary antibodies for the proteins were phospho-histone H3 (rabbit anti-phospho-histone H3 and FITC-donkey anti-rabbit IgG), phospho-histone H2A.x (mouse anti-phospho-histone H2A.x and FITC-donkey anti-mouse IgG), c-Jun (rabbit anti-phospho-c-Jun and Cy3-donkey anti-rabbit IgG), p53 (sheep anti-p53 and Cy5-donkey anti-sheep IgG), alpha-tubulin (mouse anti-alpha-tubulin and Cy5-donkey anti-mouse IgG). These antibodies are available as the CellCiphr HepG2 assay kit (Millipore).Digital images of each well were captured using a Cellomics ArrayScan VTI (Thermo Scientific Cellomics) (0.8 NA objective, 0.63x optical coupler, and XF-93 filter set) at 20x magnification. The images were acquired using the autofocus feature of the ArrayScan instrument, which entails the following steps. First, the camera focuses on channel 1 (Hoechst 33342), where nuclei are identified. Second, a Z offset of 1 um is used for capturing mitochondria (MitoTracker Red). […]
Structure (SMILES),outcome,AC50
Cc1cc(Cl)ccc1OCC(=O)O,inactive,
Cc1c(F)c(F)c(COC(=O)C2C(/C=C(\Cl)C(F)(F)F)C2(C)C)c(F)c1F (stereo not given),inactive,
CCCCNC(=O)n1c(NC(=O)OC)nc2ccccc21,,22.7 µM (active)
O=C(Nc1ccccc1)Nc1ccnc(Cl)c1,,69.9 µM (active)
CC1=C(C(=O)Nc2ccccc2)SCCO1,inactive,
CNC(=S)S,,20.5 µM (active)
COP(=S)(OC)Oc1nc(Cl)c(Cl)cc1Cl,inactive,
Oc1ccccc1-c1ccccc1,,82.1 µM (active)
COC(=O)C(C)Oc1ccc(Oc2ccc(Cl)cc2Cl)cc1 (stereo not given),inactive,
CN(C)C(=S)SSC(=S)N(C)C,inactive,
COc1nc(NC(C)C)nc(NC(C)C)n1,inactive,
CCNc1nc(Cl)nc(NC(C)C)n1,inactive,
CCCN(CCC)c1c([N+](=O)[O-])cc(S(N)(=O)=O)cc1[N+](=O)[O-],inactive,34.9 µM (active)
CCOc1cc(Oc2ccc(C(F)(F)F)cc2Cl)ccc1[N+](=O)[O-],inactive,
COC(=O)C=C(C)OP(=O)(OC)OC,inactive,
COC(=O)N(OC)c1ccccc1COc1ccn(-c2ccc(Cl)cc2)n1,inactive,
CNC(=O)ON=CC(C)(C)SC,inactive,
OC(c1ccc(Cl)cc1)(c1cncnc1)c1ccccc1Cl (stereo not given),inactive,
COc1nc(C)nc(NC(=O)NS(=O)(=O)c2ccccc2CCC(F)(F)F)n1,inactive,

Structure (SMILES),outcome,AC50
CCOC(=O)CC(SP(=S)(OC)OC)C(=O)OCC (stereo not given),inactive,
CCOC(=O)C(Cl)Cc1cc(-n2nc(C)n(C(F)F)c2=O)c(F)cc1Cl (stereo not given),inactive,
CC(C)(C)c1ccc(CSc2cnn(C(C)(C)C)c(=O)c2Cl)cc1,,16.1 µM (active)
CO/C=C(/C(=O)OC)c1ccccc1Oc1cc(Oc2ccccc2C#N)ncn1,inactive,39.3 µM (active) and 692 nM (active)
CC1COC(Cn2cncn2)(c2ccc(Oc3ccc(Cl)cc3)cc2Cl)O1 (stereo not given),inactive,
CON(C)C(=O)Nc1ccc(Cl)c(Cl)c1,,31.2 µM (active)
COP(N)(=O)SC (stereo not given),inactive,
CCCC1COC(Cn2cncn2)(c2ccc(Cl)cc2Cl)O1 (stereo not given),inactive,
CCOP(=S)(OCC)SCn1c(=O)oc2cc(Cl)ccc21,inactive,
CCCCC(CC)COC(=O)c1ccccc1C(=O)OCC(CC)CCCC (stereo not given),inactive,
Fc1ccc(Oc2ccnc3cc(Cl)cc(Cl)c23)cc1,inactive,
CC(Oc1ccc(Cl)cc1Cl)C(=O)O (stereo not given),inactive,
N#Cc1cc(Br)c(O)c(Br)c1,inactive,
CC(C)C1(C)N=C(c2nc3ccccc3cc2C(=O)O)NC1=O (stereo not given),inactive,
N#CC(CCc1ccc(Cl)cc1)(Cn1cncn1)c1ccccc1 (stereo not given),inactive,
O=C(O)c1nc(Cl)ccc1Cl,inactive,
COc1nc(C)nc(NC(=O)NS(=O)(=O)c2ccccc2Cl)n1,inactive,
O=C(O)COc1nc(Cl)c(Cl)cc1Cl,inactive,
CCCCOC(=O)c1ccccc1C(=O)OCCCC,inactive,

# Source: PubChem BioAssay (EPA / NIEHS)
